{"source": "ChEMBL document CHEMBL3988442", "about": "“University of Dundee, Small-Polar-MMV Screening Library” (2021)"}
{"biological_target": "AMP-activated protein kinase, AMPK (Homo sapiens) (UniProt P54646+O43741+P54619+Q9UGJ0+Q9Y478+Q13131+Q9UGI9)", "test": "AMP-dependent Kinase enzyme assay. An in vitro enzyme assay that detects ADP turnover that is directly proportional to AMPK activity. This uses naive AMPK that is activated during the assay with MK-8722", "type": "functional", "set-up": "scale not given: direction of the effect not stated beside the values", "conditions": "30 µM", "units": {"Percent Effect": "%"}}
{"smiles": "CCN1CC2(CCN(CC3CCCO3)CC2)OC1=O", "note": "(centres undefined)", "Percent Effect": -9.49}
{"smiles": "CCN(C)Cc1cccc(CNC(=O)CSCc2ccccn2)c1", "Percent Effect": 4.61}
{"smiles": "CCC[C@H]1CN(Cc2cc(C#N)n(C)c2C)C[C@@H]1NS(=O)(=O)CC", "Percent Effect": -157}
{"smiles": "Cn1cnc(S(=O)(=O)N2CCCC2c2ccnc3nccn23)c1", "note": "(centres undefined)", "Percent Effect": 0.76}
{"smiles": "O=C(NC1CC1)c1nc(Cn2c(C(F)F)nc3ccccc32)no1", "Percent Effect": 10.9}
{"smiles": "O=C(NCc1nc[nH]n1)c1cc(COc2ccccc2F)[nH]n1", "Percent Effect": -3.43}
{"smiles": "O=C(NCc1sc2ccccc2c1Cl)c1cc2n(n1)CCNC2", "Percent Effect": 10.8}
{"smiles": "O=C(CCn1cc(Cl)cn1)N1CCCC(O)(CO)CC1", "note": "(centres undefined)", "Percent Effect": -3.36}
{"smiles": "CC(C)(C)C(=O)NCCc1cc(N2CCOCC2)nc(NC2CC2)n1", "Percent Effect": 17.4}
{"smiles": "Cn1nc(C(=O)NCCc2ccc(OC3CCCC3)cc2)ccc1=O", "Percent Effect": -4.35}
{"smiles": "COCCC(=O)N1CCCC(CCC(=O)NCc2ccccc2F)C1", "note": "(centres undefined)", "Percent Effect": 8.91}
{"smiles": "COCCN(C)C[C@@H]1CN(Cc2ccnc3ccccc23)C[C@@H]1CO", "Percent Effect": -4.2}
{"smiles": "Cc1nn(C)c2nc(N3CCCCC3c3ccc(F)cc3)sc12", "note": "(centres undefined)", "Percent Effect": 3.9}
{"smiles": "Cc1cccc2nc(CN3CCC(N4CCN(C)C4=O)CC3)cn12", "Percent Effect": 6.81}
{"smiles": "CCc1noc(C(C)N2CCN(Cc3noc(C4CC4)n3)CC2)n1", "note": "(centres undefined)", "Percent Effect": 0.498}
{"smiles": "CN(C)Cc1cn(-c2ccccc2C(=O)NCCC2CCCN2C)cn1", "note": "(centres undefined)", "Percent Effect": -16.8}
{"smiles": "Cc1cc(C)c(C#N)c(N2CCC3(CCCN(CCO)C3=O)C2)n1", "note": "(centres undefined)", "Percent Effect": 8.35}
{"smiles": "Cn1cc(Cl)c(CN(Cc2ccsc2)CC2CCCO2)n1", "note": "(centres undefined)", "Percent Effect": 2.65}
{"smiles": "Cc1nc2n(n1)CC(NCc1ccc(Cl)c3cccnc13)CC2", "note": "(centres undefined)", "Percent Effect": 9}
{"smiles": "CCn1ncnc1C(C)Nc1cc(C2CCNCC2)nc(C)n1", "note": "(centres undefined)", "Percent Effect": -7.46}
{"smiles": "FC(F)(F)Oc1ccc(CN2CCCC(n3cncn3)C2)cc1", "note": "(centres undefined)", "Percent Effect": 3.31}
{"smiles": "Cc1nn(C)c(C)c1C1COCCN1C(=O)NC1CC1", "note": "(centres undefined)", "Percent Effect": -1.36}
{"smiles": "COC(=O)CC1CCCCN1CC(=O)Nc1ccc(F)cc1Cl", "note": "(centres undefined)", "Percent Effect": 8.66}
{"smiles": "CCN(C)Cc1cccc(CNC(=O)CSCc2ccncc2)c1", "Percent Effect": -11.3}
{"smiles": "CCn1cc(S(=O)(=O)Nc2ccc3[nH]c(C4CCC4)nc3c2)cn1", "Percent Effect": 2.5}
{"smiles": "CCS(=O)(=O)N1CCN(C(C)c2ncc(-c3ccccc3)o2)CC1", "note": "(centres undefined)", "Percent Effect": -3.96}
{"smiles": "Cc1nccc(CN2Cc3nccn3CC2c2ccccc2)n1", "note": "(centres undefined)", "Percent Effect": 15}
{"smiles": "COc1cccc(F)c1C(C)NC(=O)NCc1cnc(C)s1", "note": "(centres undefined)", "Percent Effect": 10.2}
{"smiles": "CC(C)OCCN1CCC(Nc2ncccn2)CC1", "Percent Effect": -1.19}
{"smiles": "CC1(C)CC(CN2CCC3(CCC(=O)N(CCO)C3)CC2)CCO1", "note": "(centres undefined)", "Percent Effect": -1.98}
{"smiles": "CN(C)CCC1CCN(c2cc(N3CCCC3CO)ncn2)CC1", "note": "(centres undefined)", "Percent Effect": -6.25}
{"smiles": "COc1cc(CN2CC[C@@H](N3CCCCCC3)[C@H](O)C2)cc(Cl)c1OC", "Percent Effect": 13.6}
{"smiles": "O=C1CN([C@@H]2CC[C@@H](NS(=O)(=O)c3ccccc3)[C@H]2O)CCN1", "Percent Effect": 11.7}
{"smiles": "Cc1cccn2cc(CN3CCC(N4CCN(C)C4=O)CC3)nc12", "Percent Effect": 0.324}
{"smiles": "CCS(=O)(=O)NCC(=O)N(C1CC1)C1Cc2ccccc2C1", "Percent Effect": -4.92}
{"smiles": "Cc1ncsc1C(=O)NCCN1CCCCCC1=O", "Percent Effect": -13.5}
{"smiles": "Cc1ncc(CNC(=O)NCc2c(F)cccc2OC(F)F)s1", "Percent Effect": 6.42}
{"smiles": "Cc1nc(N(C)C)ncc1C(=O)N(Cc1ccncc1)CC1CCCO1", "note": "(centres undefined)", "Percent Effect": -6.01}
{"smiles": "Cc1cc(CN(C)C(=O)CNS(=O)(=O)c2cccs2)no1", "Percent Effect": 7.18}
